Results published in PubChem BioAssay AID540308 (The Scripps Research Institute Molecular Screening Center, 2011).
The whole screen tested about 360,000 compounds, of which about 3,500 (0.97%) were called active. The list comes from a sample in which actives are over-represented; it also holds similar structures and randomly drawn compounds. A number with no mark means an inactive call.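 The calls were made as follows: active = activation above a per-plate cutoff, the mean activation of sample wells on that plate plus 3 SD (cut at about 8% in these data); inactive = the rest.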

Each compound was assayed against Melanocortin receptor 4 (Homo sapiens) (UniProt P32245) (assay: MC4R agonists recruiting beta-arrestin, primary screen, cell-based, luminescence, agonist arm of biased-ligand search (AID 540308)). Conditions: U2OS MC4R beta-arrestin complementation, at 8.9 µM, stronger effect = higher value, percent of melanotan II response, DMSO zero.
Melanocortin receptor 4 (Homo sapiens), sequence (P32245 whole entry, looked up): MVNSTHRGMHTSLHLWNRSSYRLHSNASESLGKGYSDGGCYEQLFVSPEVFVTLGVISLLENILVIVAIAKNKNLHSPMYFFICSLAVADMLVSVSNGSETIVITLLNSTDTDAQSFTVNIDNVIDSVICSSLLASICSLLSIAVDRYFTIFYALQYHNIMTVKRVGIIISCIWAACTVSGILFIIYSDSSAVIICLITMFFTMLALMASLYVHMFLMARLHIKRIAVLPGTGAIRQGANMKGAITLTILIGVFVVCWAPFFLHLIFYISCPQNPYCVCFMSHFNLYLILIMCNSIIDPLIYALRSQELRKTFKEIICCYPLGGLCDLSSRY

Compound	activation
C/C(=N\OCC(=O)Nc1ccc(Br)cc1)c1cccs1	-4.16%
Cn1c(SCC(=O)Nc2cccc(NC(=O)c3cccs3)c2)nnc1-c1ccncc1	0.46%
COc1ccc(Nc2cc(=O)oc3ccccc23)cc1	-0.49%
O=C(CSc1cccc2cccnc12)N/N=C/c1cccnc1	-5.02%
Fc1ccc(-c2csc(-c3ccc(C4SCCS4)cc3)n2)cc1F	1.21%
CCCNC(=O)c1cc(C2CCCN(C(=O)c3ccc4c(c3)CCO4)C2)on1 (centres undefined)	-0.64%
CCOC(=O)c1[nH]cnc1C(=O)Nc1ccccc1C	1%
COc1ccc(C(=O)n2nc(-c3ccc(Cl)cc3)nc2N)cc1OC	0.74%
Cc1ccnc(N2C(=O)c3ccc([N+](=O)[O-])cc3C2=O)c1	-1.22%
N#Cc1nc(-c2cccc3ccccc23)oc1N	-1.15%
CCc1nc2ccc(C(=O)Nc3cc(-c4ccccc4)ccc3OC)cn2c1N(CC)CC(=O)N(C)C	1.77%
Cc1ccccc1Cn1c(C)c(C(=O)NCc2cccc(C(F)(F)F)c2)sc1=O	2.6%
CN(C)CCNC(=O)c1cccc(-c2cnc3c(NC=O)cc(-c4cccc(C(F)(F)F)c4)cn23)c1	13.3% (active)
CC1(C(=O)NS(=O)(=O)C2CC2)CCCN(C(=O)CSc2ccccc2)C1 (centres undefined)	0.3%
COc1ccccc1C(=O)COC(=O)COc1ccc(C#N)cc1	-0.25%
CCc1nc2c(OCCc3cccc(OC)c3)cccn2c1N(C)C(=O)c1ccc(C)cc1	-0.79%
Cc1ccc(CNC(=O)Nc2nnc([C@H]3C[C@H](O)[C@@H](CO)O3)s2)cc1	-0.78%
COCc1cccc(-c2csc(C(O)c3ccc(F)cc3)n2)c1 (centres undefined)	-0.9%
CCc1nc2c(OCc3ccccc3)cccn2c1N(C)C(=O)c1ccco1	-0.58%
CSc1ccc(CN2CCC2(C)C(=O)Nc2ccc(C)c(O)c2)cc1 (centres undefined)	-0.16%

Compound	activation
CCOC(=O)c1ccc(-c2ccc3ncnc(N(C)Cc4sccc4C)c3c2)o1	1.6%
COC(=O)c1c(C)[nH]c(C(=O)NCCc2ccc(S(N)(=O)=O)cc2)c1C	0.27%
CCn1c(SCC(=O)Nc2cccc(F)c2)nnc1-c1cc2cc(Br)ccc2o1	14.9% (active)
CCCCCCCCCCOC(=O)Cn1c(COc2ccc(C)cc2)[n+](C)c2ccccc21	16.7% (active)
CCc1nc2ccc(C(=O)NC3CCN(Cc4ccccc4)CC3)cn2c1N(CC)CCOC	4.51%
CCc1nc2c(OCCOc3ccccc3)cccn2c1N(C)C(=O)c1ccccc1F	-0.99%
Cc1ccc([C@H]2C[C@H](O)[C@@H](n3cc(COC(=O)c4ccccc4)nn3)CN2CC2CCCCC2)cc1	1.06%
Cc1ccc(C(O)c2ncc(-c3ccccc3F)[nH]2)cc1F (centres undefined)	-0.39%
Cc1ccccc1C(=O)N1CCN(c2ccc(NC(=O)c3cccs3)cc2)CC1	-4.77%
N/C(=N\OC(=O)Cc1ccccc1[N+](=O)[O-])c1ccc(Br)cc1	-1.47%
COc1cccc(CNc2nc(NCc3ccccc3OC)nc3ccsc23)c1	-1.7%
COc1ccc(Sc2ccc(NC(=O)c3cccc(Cl)c3)cc2C#N)cc1	-0.48%
COc1ccc(C(N)c2csc(NC(=O)Nc3cccc(C(F)(F)F)c3)n2)cc1 (centres undefined)	9.99% (active)
CCCNC(=O)C1(C)CCCN(C(=O)c2oc3ccccc3c2C)C1 (centres undefined)	-0.51%
COc1cccc(CNC(=O)c2cccnc2Sc2ccc(Cl)cc2)c1	0.85%
CC(=O)Nc1ccc(NC(=S)NC(=O)c2ccc([N+](=O)[O-])c(C)c2)cc1	0.22%
COc1ccccc1CC1(C)C(=O)Nc2ccc(OC(F)(F)F)cc21 (centres undefined)	4.13%
COCCNc1nc(Nc2ccccc2Cl)c2sc(-c3ccccc3)cc2n1	10.6% (active)
COc1ccc(-c2ccc(C(=O)NC(C)C)c3occc23)c(C)c1	1.66%
Cc1ccc(F)c(S(=O)(=O)NC(=O)C2(C)CCN2C(=O)CCc2cccs2)c1 (centres undefined)	0.83%

Compound	activation
CC1(C(=O)NS(=O)(=O)c2cccc(OC(F)F)c2)CCN1C(=O)C1CC1 (centres undefined)	-1.02%
Cc1cc(Br)ccc1NC(=O)CCCOc1cc(=O)n(C)c2ccccc12	-1.42%
Cc1ccc(-c2csc(SCC(=O)Nc3cc(C)on3)n2)cc1	12.5% (active)
COc1ccc(S(=O)(=O)N2CCC(C(=O)OCC(=O)c3ccccc3)CC2)cc1[N+](=O)[O-]	31.7% (active)
COc1cc(NC(=O)c2cc(-c3ccc(F)cc3OC(C)C)n[nH]2)cc(OC)c1OC	3.09%
C/C(=N\Nc1ccc(Cl)nn1)c1ccccc1O	-0.38%
CC(O)(c1cccc(F)c1)c1nc(-c2ccc3c(c2)OCO3)cs1 (centres undefined)	3.56%
CC(=O)Nc1cccc(-c2cc3nc(NCc4cccnc4)n(C)c(=O)c3s2)c1	0.57%
O=C1/C(=C\c2ccccc2Cl)SC(=S)N1CCC(=O)N1CCCc2ccccc21	-0.74%
CN1CCN(c2ncc3c(n2)CC(c2ccccc2F)CC3=O)CC1 (centres undefined)	-1.94%
O=C(NC1CC1)c1cccc(Br)c1	-2.46%
CC1CCCC(NC(=O)c2cc(-c3ccncc3)nc3ccccc23)C1C (centres undefined)	8.93% (active)
Cc1ccc(C(=O)NC(=S)Nc2ccc(N3CCOCC3)cc2)cc1	-0.72%
CCCOc1ccc(F)cc1-c1cc(C(=O)Nc2ccc(F)cc2)[nH]n1	0.53%
CC(=O)Nc1ccc(OC(=O)COc2ccc(Br)cc2)cc1	-0.49%
COc1ccc(-c2cc3nc(NCCOc4ccccc4)ccn3n2)cc1	4.13%
Cc1ccc(-n2nc3cc(Cl)c(NC(=O)c4ccco4)cc3n2)cc1	9.62% (active)
COc1ccc(C(=O)n2nc(-c3ccc(C)cc3)nc2N)cc1OC	15.4% (active)
N#C/C(=C(/O)COC(=O)COc1ccc(Cl)cc1)c1nc2ccccc2[nH]1	14.5% (active)
